# Assay results: ChEMBL document CHEMBL1157539, “Thousands of chemical starting points for antimalarial lead identification” (Nature, 2010)
# The full ranking holds about 13,000 compounds; the median of “IFI” is about 4, and the highest 2% start at about 17. The entries come from a sample that favours the highest values as a whole.
# Assay: GSK_TCMDC: Inhibition Frequency Index (IFI). The number of non-kinase HTS assays where a compound showed > 50 % inhibition, expressed as a percentage of the number of such assays in which the compound was tested
# Assay type: functional
row,SMILES,IFI
1,Cc1ccc(C(=O)Nc2ccc(Nc3ccnc4cc(-c5ccccn5)ccc34)cc2O)cc1,10.3%
2,CCn1c(-c2nonc2N)nc2c(-c3cccc(NC(=O)Nc4ccccc4OC)c3)ncc(OCCCN)c21,20.5%
3,CN(C)Cc1ccc(-c2cc3c(-c4ccc(CN(C)C)cc4)ccnc3[nH]2)cc1,0%
4,FC(F)(F)c1ccc2[nH]c(-c3ccc(-c4cccc(CNCc5ccccc5)c4)cc3)nc2c1,12.5%
5,Cc1cc(Cl)c(Cl)cc1NC(=O)Nc1cccc(C(F)(F)F)c1,6.52%
6,CCNc1cc(C)nc(Nc2ccc(NC(=O)c3c(F)cccc3Cl)cc2)n1,18.2%
7,C=CCOC(=O)N1CCC(CNCc2cccc(-c3ccc(-c4nc5cccc(C)c5[nH]4)s3)c2)C1 (stereo unspecified),3.81%
8,O=C(Nc1ccc(SC(F)(F)F)cc1)Nc1ccc(Cl)c(Cl)c1,18.7%
9,COc1ccc(S(=O)(=O)NCC2CCCN(CCCCCNC(=O)/C=C/c3ccc(Cl)c(Cl)c3)C2)cc1 (stereo unspecified),9.22%
10,COc1ccc(CC2(c3ccc(F)cc3)N=C(N)N(CCCc3ccccc3)C2=O)cc1 (stereo unspecified),16.7%
11,CCc1ccc(-n2cc(C(=O)c3cc(Br)ccc3O)cc(C#N)c2=O)cc1,15.9%
12,CCOC(=O)c1ccc(NC(=O)Nc2ccc(-c3cccc(-c4nc5cccc(C)c5[nH]4)c3)cc2)cc1,7%
13,CCn1c(-c2nonc2N)nc2c(-c3cccc(Cl)c3)ncc(OCCCNCCc3c[nH]cn3)c21,7.69%
14,N#Cc1cccc(Nc2nccc(NCC(O)c3cccc(C(F)(F)F)c3)n2)c1 (stereo unspecified),10.4%
15,CCc1c(CCNCCCCCCNCCc2ccc(OC)c(OC)c2CC)ccc(OC)c1OC,6.47%
16,CN(C)CCn1c(=N)n(CC(O)c2ccc(Cl)c(Cl)c2)c2ccccc21 (stereo unspecified),2.21%
17,CCCCCCCOc1ccc(NC(=O)Nc2ccc(Cn3ncc(N4CCCNCC4)c(Cl)c3=O)cc2)cc1,19.1%
18,COc1ccc(CNC2CCN(C)CC2)cc1-c1cccc(S(=O)(=O)NCc2ccccc2)c1,11%
19,COc1cc(F)c2nccc([C@@H](O)CN3CCC(NCc4cc5c(cc4F)OCCO5)CC3)c2c1,1.59%
20,Cc1cc(N2CC=CCC2)nc(NC(=N)Nc2ccc(Cl)cc2)n1,4.29%
21,CC(C)(C)c1ccc(OCCCON2C(N)=NC(N)=NC2(C)C)cc1,18.1%

row,SMILES,IFI
1,CCN(CC)CCN(Cc1ccc(-c2ccc(C(F)(F)F)cc2)cc1)C(=O)Cn1c(SCc2ccc(F)cc2)cc(=O)c2ccccc21,7.64%
2,NS(=O)(=O)c1ccc(Nc2nccc(-c3c(-c4cccc(NC(=O)c5c(F)cccc5F)c4)nn4ccccc34)n2)cc1,7.96%
3,O=c1cc(NCCCNCc2cn(S(=O)(=O)c3ccccc3)c3ccccc23)[nH]c2ccccc12,5.88%
4,C[C@H]1CN(Cc2cccc(-c3cc(CNC(=O)c4cccc(C(=O)c5ccc(Cl)c(Cl)c5)c4)ccc3F)c2)CCN1,18.6%
5,Cc1cc2cc(-c3ccc(CN)cc3)ccc2nc1N,3.88%
6,COc1ccc(CNC(=O)Nc2cc3cc(-c4ccc(CN5CCCC5)cc4)ccc3n3c(C)nnc23)cc1,13.5%
7,CC(C)COc1ccc(Cl)cc1Cc1ccc(-c2nc3ccc(F)c(F)c3[nH]2)o1,11.3%
8,O=C(CNCC1CCCCC1)Nc1cc(C(F)(F)F)ccc1Cl,4.23%
9,N#Cc1cc(C(=O)c2cc(Br)ccc2O)cn(-c2cc(Cl)cc(Cl)c2)c1=O,20.6%
10,Cc1ccc(-n2c(Sc3ncnc4sccc34)nnc2N2CCCC2)cc1,6.06%
11,N=C(NCCCCCCCCNC(=N)Nc1ccc(Cl)cc1)Nc1ccc(Cl)cc1,3.65%
12,NC1CCCN(Cc2cccc(-c3ccc(-c4nc5cc(C(F)(F)F)ccc5[nH]4)cc3)c2)C1 (stereo unspecified),5.63%
13,CC1(C)N=C(NC(=O)Nc2ccc([N+](=O)[O-])cc2)N=C(N)N1OCc1cccc2ccccc12,1.46%
14,O=C(/C=C/C=C/c1ccc(Cl)c(Cl)c1)NCCCCCN1CCCC2CCCCC21 (stereo unspecified),5.19%
15,NC(=O)C1CCN(Cc2ccc(-c3cccc(-c4nc5cc(F)ccc5[nH]4)c3)cc2)CC1,0%
16,Cc1ccc(F)cc1-c1cc(N2CCCN(C(=O)c3ccc(Br)o3)CC2)ncn1,0%
17,CC(C)(C(=O)Nc1ccc(C2CCC(NCC3CC3)CC2)c(Cl)c1)c1cccc(OC(F)F)c1 (stereo unspecified),23.4%
18,Cc1cc(N(C)C)nc(Nc2ccc(NC(=O)c3c(F)cccc3Cl)cc2)n1,1.89%
19,COc1ccccc1CCNc1ncnc2c1[nH]c1ccc(F)cc12,20.5%
20,CCOC(=O)c1cc2c(CCN3C(=O)c4ccccc4C3=O)cn(C)c2cc1-c1ccncc1,30.4%
21,CCOC(=O)C(CO)NC(=O)c1ccc([N+](=O)[O-])o1 (stereo unspecified),1.41%

row,SMILES,IFI
1,COc1ccc(C(=O)Nc2ccc(Cl)cc2C(=O)Nc2ccncc2)cc1,1.35%
2,CN1CCCC(CN2CCN(Cc3cccc(-c4ccc(-c5nc6ccccc6[nH]5)s4)c3)CC2)C1 (stereo unspecified),5.63%
3,COc1ccccc1CNc1ccnc(NCCc2cccc(C(F)(F)F)c2)n1,16%
4,O=C(/C=C/c1ccc(Cl)cc1)NCCCCCN1CCCN(C(=O)Nc2ccc(Cl)c(C(F)(F)F)c2)CC1,14.3%
5,COc1cc2c(cc1CCNCCCCNCCc1cc3c(cc1OC)CCCC3)CCCC2,15.8%
6,Nc1ccc2[nH]cc(C3CCN(CCC4CCN(C(=O)/C=C/c5ccc(Cl)c(Cl)c5)CC4)CC3)c2n1,8.76%
7,Cc1ccc2[nH]c(-c3cc(-c4ccc(CO)cc4)cnc3N)nc2c1,5.51%
8,CC(C)(C)CCN1CCC(CNC(=O)c2cc(-c3cccc(C(F)(F)F)c3)cs2)C1 (stereo unspecified),10%
9,Cc1ccc(-c2nn3c(O)c4c(nc3c2C)CCCC4)cc1,0.88%
10,CC1(C)C(=O)N=C2C1=C(O)C(=O)c1ccccc12,17.2%
11,CCCCN(CCCC)CCCN(CCCN(CCCC)CCCC)c1cc(C)nc(Nc2ccc3cc(Br)ccc3c2)n1,15.2%
12,COc1ccc(C(=O)CCC(=O)N(Cc2ccc(-c3ccc(CNCCc4ccccc4)cn3)cc2)C(C)CN(C)C)cc1F (stereo unspecified),6.9%
13,COc1ccc(-c2cncc3ccc(C(=O)NCc4ccncc4)nc23)cc1,6.45%
14,Cc1cccc2nc(-c3cccc(-c4ccc(NC(=O)C5CCCO5)cc4)c3)[nH]c12 (stereo unspecified),5.31%
15,COc1ccc(CNC2Cc3ccccc3C2)cc1-c1ccc(S(=O)(=O)NCc2ccccc2)s1,12.3%
16,O=C(Nc1ccc(C(F)(F)F)cc1)c1cc(Cl)cc2nc(C(F)(F)F)[nH]c12,23.4%
17,Cc1[nH]c(C)c(-c2ccc(OCCCc3ccccn3)cc2)c(=O)c1Br,0%
18,O=C(N[C@@H](Cc1ccccc1)[C@H](O)CNCCC(F)(F)F)c1cccc(CCC2CC2)c1,6.1%
19,COc1ccc2[nH]c(C(=O)Nc3ccc4[nH]c(-c5ccccc5)nc4c3)cc2c1,7.69%
